Sm TGR inh = S. mansoni TGR enzyme inhibition. purified TGR, DTNB reduction, TNB absorbance 405 nm. Potency, µM (series often up to 114 µM), for inactives: at the highest dose activity change, negative = inhibition, actives largely listed as inhibitors. actives 3% (n = 360,000). AID 485364; further: potency means the concentration at half of the fitted maximal effect; on the % scale 0 is the no-effect control and ±100 the full control effect; nearly all actives have a fitted effect of over 60% in size
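Kinetic colorimetric format: TGR-catalysed, NADPH-driven DTNB reduction monitored via TNB absorbance. Enzyme dispensed at 20 nM; compound exposure 15 min at room temperature before reaction start.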
Pf growth 48h = P. falciparum growth inhibition at 48 hours (one generation); actives 5.9% (n = 310,000); P. falciparum luciferase growth in erythrocytes, 48 h; Potency, µM (doses to about 28.7 µM), inactives show at the highest dose activity change, negative = inhibition, actives largely listed as inhibitors; further: potency means the concentration at half of the fitted maximal effect; on the % scale 0 is the no-effect control and ±100 the full control effect
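First compound was added to culture medium, then infected red cells at 0.1% parasitemia and 2% hematocrit (final). After incubation at 37 C under 5% CO2, luciferase detection reagent was dispensed and light output recorded.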
SARS PLP yeast = SARS-CoV PLP inhibition in yeast. actives 0.19% (n = 330,000). Potency, µM (titrated, usually from 32.9 µM), without a hit: at the top dose activity, positive = growth rescue, hits mostly activators. S. cerevisiae expressing SARS-CoV PLpro, growth rescue. AID 485353; calls by dose curve; further: potency means the concentration at half of the fitted maximal effect; 0% is about no effect; nearly all actives have a fitted effect of over 55% in size
HCV inh = HCV inhibition. Huh7.5.1 HCVcc-Cre infection, luciferase reporter, 44 h. Potency, µM (series often up to 41.8 µM), for the others: top-dose activity change, negative = inhibition, hits mostly inhibitors. actives 3.4% (n = 340,000). AID 651820; further: potency means the concentration at half of the fitted maximal effect; on the % scale 0 is the no-effect control and ±100 the full control effect
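Infectious HCV cell culture screen: compound-treated cells (1,000/well, pre-plated 4 h) are infected with HCVcc-Cre at roughly 0.5 moi and grown 44 h. Infection is quantified by luciferase signal after 15 min substrate incubation at room temperature.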
HCMV antiviral = human cytomegalovirus inhibition; HFF cells, HCMV-luciferase reporter, 72 h; hits give low values; activity change, negative = inhibition, % at 57.5 µM; actives 4.5% (n = 410,000); AID 1259415; in the data active means activity change below about -60%; inconclusive means no clear call, values can overlap the other calls; inactive means above about -39%; further: on the % scale 0 is the no-effect control and ±100 the full control effect
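Screen run at 2 compound doses on HFFs infected with reporter HCMV, MOI 1 PFU/cell. Luciferase activity from cell lysates at 72 h post infection gave inhibition relative to buffer-only and Salinomycin wells.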
Pf growth 96h = P. falciparum growth inhibition at 96 hour, primary screen for plastid delayed-death inhibitors | P. falciparum luciferase reporter growth, 96 h | actives 6.9% (n = 320,000) | Potency, µM (doses to about 28.7 µM), without a hit: top-dose activity change, negative = inhibition, actives largely listed as inhibitors; further: potency means the concentration at half of the fitted maximal effect; on the % scale 0 is the no-effect control and ±100 the full control effect
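96 h incubation, 37 C, 5% CO2, of luciferase-reporter P. falciparum-infected RBCs (2% hematocrit, 0.05% parasitemia final) with test compounds; endpoint luminescence.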
Starred values were filed as active, the others as inactive; [ ] = another dose, or the depositor's remark. Only some compounds are listed: those with a hit (about 15% of all), similar ones and a draw of the others. Unless noted, the call rests on the fitted dose curve; in most records, active means well fitted curve in the direction sought with a large enough effect; inconclusive means small, poorly fitted or top-dose-only effect, or another doubt; inactive means no such curve, though single readings can be large; an effect the other way counts as inactive or inconclusive.

`CCCCn1ccnc1C(=O)c1cccc(S(=O)(=O)N2CC(C)CC(C)C2)c1` (centres undefined) gave Sm TGR inh -9.6%, SARS PLP yeast 8.3%, HCV inh -25.2%, HCMV antiviral -21.4 and Pf growth 96h inconclusive.
`COc1cc(NC(=O)c2c(Cl)cnn2C)c(OC)cc1Cl` gave Sm TGR inh -13.9%, Pf growth 48h 1.7%, SARS PLP yeast -1.9%, HCV inh inconclusive, HCMV antiviral -60.5* and Pf growth 96h -1.1%.
CC(=O)c1ccc(-c2ccc([C@H]3[C@@H]4C=CCC[C@@]4(C)C(=O)N3Cc3ccccc3)c(F)c2)cc1 was read as Sm TGR inh 3.5%, Pf growth 48h 11.7µM*, SARS PLP yeast 0.1%, HCV inh inconclusive, HCMV antiviral 34.6 and Pf growth 96h inconclusive.
`COC(=O)[C@@H](NC(=O)NCCC1=CCCCC1)C(C)C` gave Sm TGR inh 7.8%, Pf growth 48h 1.2%, SARS PLP yeast 0.0%, HCV inh 4.4%, HCMV antiviral -6.2 and Pf growth 96h -11.1%.
`CCC(=O)Nc1ccc2c(c1)C(=O)c1ccccc1C2=O` gave Sm TGR inh 0.0%, Pf growth 48h 341.9%, SARS PLP yeast -29.1%, HCV inh inconclusive, HCMV antiviral 144.6 and Pf growth 96h 255.9%.
COc1ccc2nc(C)cc(NCc3cccc(C(F)(F)F)c3)c2c1 was read as Sm TGR inh -1.2%, Pf growth 48h 0.928µM*, SARS PLP yeast -3.0%, HCV inh 10µM*, HCMV antiviral -13.7 and Pf growth 96h inconclusive.
For O=C1NCCNC1(c1c[nH]c2ccccc12)C(F)(F)F (centres undefined) the results were Sm TGR inh -21.8%, SARS PLP yeast -0.4%, HCV inh 14.8%, HCMV antiviral 54.9 and Pf growth 96h 1.04µM*.
C#CCOCCOCCOCCNc1nc(N2CCOCC2)nc(N2CCN(C(=O)CCCCCCCCCCNC(=O)[C@@H](CCSC)n3cc(CCO)nn3)CC2)n1 was read as Sm TGR inh -19.1%, Pf growth 48h 0.657µM*, SARS PLP yeast 8.3%, HCV inh -27.7%, HCMV antiviral -34.5 and Pf growth 96h inconclusive.
`Cc1ccc(CNC(=O)c2cc(Cl)cc(Cl)c2)n1C` gave Sm TGR inh 31.6µM*, Pf growth 48h 0.0%, SARS PLP yeast 2.0%, HCV inh -12.4%, HCMV antiviral -7.7 and Pf growth 96h -31.1%.
Screening COc1ccc(CNCC(O)(c2ccccc2)c2ccccc2)cc1 returned Sm TGR inh 6.9%, Pf growth 48h 0.0%, SARS PLP yeast 0.7%, HCV inh -6.8%, HCMV antiviral 60.7 and Pf growth 96h 0.0%.
`Cc1ccc(Cn2c(=N)c(C#N)cc3c(=O)n4cccc(C)c4nc32)cc1` gave Sm TGR inh 8.8%[57.1 µM], Pf growth 48h 9.8%, SARS PLP yeast 0.2% and Pf growth 96h 14.7µM*.
Screening COc1cc(OC)c2c(c1C(CCN1CCOCC1)c1ccc(N(C)C)cc1)OC(=O)CC2c1ccc(N(C)C)cc1 (centres undefined) returned Sm TGR inh -15.8%, Pf growth 48h 10.4µM*, SARS PLP yeast 3.8%, HCV inh inconclusive, HCMV antiviral 19.9 and Pf growth 96h inconclusive.
`CCN(CC)CCOC(=O)c1ccc(NC(=O)CCCN2C(=O)S/C(=C/c3ccc(OC)cc3)C2=S)cc1` gave Sm TGR inh 0.2%, Pf growth 48h 2.62µM*, SARS PLP yeast -6.6%, HCV inh 14.1µM* and Pf growth 96h -9.4%.
Cc1[nH]c2ccccc2c1C(=O)COC(=O)c1c(-c2ccccc2Cl)noc1C was read as Sm TGR inh -4.5%, Pf growth 48h inconclusive, SARS PLP yeast -75.3%, HCV inh inconclusive, HCMV antiviral -74.5* and Pf growth 96h inconclusive.
Screening O=C(N/N=C/C(Cl)=C/c1ccc([N+](=O)[O-])cc1)C(=O)Nc1ccccc1C(=O)O returned Sm TGR inh 14.1µM*, Pf growth 48h -16.7%, SARS PLP yeast -1.5%, HCV inh -10.4%, HCMV antiviral -32.1 and Pf growth 96h inconclusive.
Screening COC(=O)c1ccc(NC(=S)NC2CC2)cc1 returned Sm TGR inh 15.8µM*, Pf growth 48h 34.7%, SARS PLP yeast 0.2%, HCV inh -14.3%, HCMV antiviral 24.8 and Pf growth 96h inconclusive.
Cc1cc2nc3c(=O)[nH]c(=O)nc-3n(CC(O)C(O)C(O)CO)c2cc1C (centres undefined) was read as Pf growth 48h 13.5µM* and Pf growth 96h 7.57µM*.
`CC(=O)Nc1ccc(CN2CCCC(C(=O)c3ccc(C(F)(F)F)cc3)C2)cc1` (centres undefined) gave Sm TGR inh -5.7%, Pf growth 48h inconclusive, SARS PLP yeast -0.2%, HCV inh inconclusive, HCMV antiviral -2.1 and Pf growth 96h 15.2%.
`COC(=O)Cn1c(C(=O)N2CCCC2)cc2c1C[C@H]1CN(C(=O)c3ccccc3)[C@@](Cc3ccc(F)cc3)(C(=O)OC)[C@@H]21` gave Sm TGR inh -21.0%, Pf growth 48h 5.22µM*, SARS PLP yeast 15.9%, HCV inh 1.5%[8.37 µM], HCMV antiviral inconclusive and Pf growth 96h 8.28µM*.
`CC(C)C[C@H]1CN(CCCC[C@H]2CNC(=O)C(=O)N2CC2CCCCC2)C(=O)C(=O)N1CC1CCCCC1` gave HCMV antiviral 1.0.
O=C(CC1C(=O)NCCN1Cc1cccc(Oc2ccccc2)c1)NCc1cccnc1 (centres undefined) was read as Sm TGR inh inconclusive, Pf growth 48h 2.3%, SARS PLP yeast -0.7%, HCV inh -10.1%, HCMV antiviral 65.8 and Pf growth 96h inconclusive.
COC(=O)C1=CN(C(C)C)C=C(C(=O)OC)C1c1cc(Br)c(OC)c(OC)c1 was read as Sm TGR inh -3.7%, Pf growth 48h 4.65µM*, SARS PLP yeast 5.1%, HCV inh -4.0%, HCMV antiviral -0.1 and Pf growth 96h 7.38µM*.
`Cc1ccc(C)c(-n2ccnc2SCC(=O)c2c(N)n(C3CC3)c(=O)[nH]c2=O)c1` gave Sm TGR inh -5.0%, Pf growth 48h -26.7%, SARS PLP yeast -10.0%, HCV inh 13.3%, HCMV antiviral 1.1 and Pf growth 96h inconclusive.
CC1CC(Nc2ccccc2)c2ccccc2N1C(=O)c1cccnc1 (centres undefined) was read as Sm TGR inh -1.7%, Pf growth 48h inconclusive, SARS PLP yeast 4.7%, HCV inh 5.62µM*, HCMV antiviral -35.5 and Pf growth 96h 4.7%.
For CC(=O)c1ccc(NC(=S)Nc2ccc(N3CCOCC3)cc2)cc1 the results were Sm TGR inh 44.7µM*, Pf growth 48h -20.3%, SARS PLP yeast -2.2%, HCV inh 4.8%, HCMV antiviral -28.1 and Pf growth 96h -5.9%.

Compound activity from PubChem.
